# Out of some 360,000 compounds screened, about 420 (0.12%) were called active. This is one part of a sample in which actives are shown more often than they occur. Rule as the data show it: active = inhibition above about 30%; inconclusive = no clear call, values can overlap the other calls; inactive = below that.
# Target: Lethal factor (Bacillus anthracis) (UniProt P15917)
# Assay: anthrax lethal factor cleavage blockers – biochemical, multiplex microsphere, MLPCN library, primary screen (AID 588501); also: plate controls were buffer without enzyme for full effect and enzyme alone for no effect
# Details: multiplex microsphere protease cleavage assay, LF; at 10 µM; stronger effect = higher value
# Chain of Lethal factor (Bacillus anthracis) (P15917 whole entry, looked up): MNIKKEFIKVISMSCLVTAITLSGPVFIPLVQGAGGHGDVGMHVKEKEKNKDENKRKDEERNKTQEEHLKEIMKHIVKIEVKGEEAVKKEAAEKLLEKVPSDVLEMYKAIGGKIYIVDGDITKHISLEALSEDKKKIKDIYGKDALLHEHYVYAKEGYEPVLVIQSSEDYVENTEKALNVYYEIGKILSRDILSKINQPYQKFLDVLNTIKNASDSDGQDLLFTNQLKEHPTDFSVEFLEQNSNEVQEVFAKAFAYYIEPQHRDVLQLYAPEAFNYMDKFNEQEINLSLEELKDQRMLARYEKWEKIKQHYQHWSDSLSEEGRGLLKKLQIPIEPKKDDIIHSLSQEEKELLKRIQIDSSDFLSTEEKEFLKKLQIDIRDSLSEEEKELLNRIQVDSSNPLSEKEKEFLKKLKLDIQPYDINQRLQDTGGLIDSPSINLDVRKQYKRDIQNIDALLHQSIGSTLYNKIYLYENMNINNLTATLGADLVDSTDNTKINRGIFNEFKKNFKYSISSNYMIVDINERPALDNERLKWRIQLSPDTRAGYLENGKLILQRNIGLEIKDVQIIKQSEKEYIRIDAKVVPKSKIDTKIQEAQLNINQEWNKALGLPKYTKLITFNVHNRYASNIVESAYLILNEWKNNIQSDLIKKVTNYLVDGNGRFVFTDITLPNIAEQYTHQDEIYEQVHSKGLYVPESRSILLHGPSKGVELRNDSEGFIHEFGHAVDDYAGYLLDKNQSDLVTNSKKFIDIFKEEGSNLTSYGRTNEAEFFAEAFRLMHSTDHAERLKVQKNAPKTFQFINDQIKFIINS
row,Structure (SMILES),inhibition
1,O=C(O)c1ccc(N/N=C/c2ccc3ncccc3c2)cc1,-1.5% (inactive)
2,COc1ccc(CCNC(=O)CN(c2ccccc2)S(C)(=O)=O)cc1,3.6% (inactive)
3,CC(=NNC(=S)N1CCCCCC1)c1ccccn1,50% (active)
4,CCC(CC)C(=O)Nc1cc(C(=O)OC)cc(C(=O)OC)c1,-1.3% (inactive)
5,Cc1ccc(CSCCNC(=O)CN(c2ccc(F)cc2)S(C)(=O)=O)cc1,3% (inactive)
6,CCC(=O)N1Cc2cc(C(=O)NCc3cccc(F)c3)nc(-c3cccc(C4=CCCC4)c3)c2[C@H]1CCO,-8.3% (inactive)
7,Cc1ccc(NC(=O)CSCC(=O)N2CCOCC2)cc1,-4.8% (inactive)
8,Cc1ccc2c(c1)C(O)(CC(=O)c1cccnc1)C(=O)N2 (stereo not given),-1.9% (inactive)
9,NS(=O)(=O)c1ccc(CCNC(=O)c2ccc(Cl)c(S(=O)(=O)N3CCCCCC3)c2)cc1,-0.9% (inactive)
10,C#CCNC(=O)[C@H](Cc1ccc(C(=O)c2ccccc2)cc1)NC(=O)OC(C)(C)C,-1% (inactive)
11,NCCCCCC(=O)N/N=C/c1ccc2nccnc2c1,43.2% (active)
12,CNC(=O)c1nnn(-c2ccccc2)c1C(=O)NC,-0.6% (inactive)
13,CC(C)n1c(SCC(=O)Nc2ccccc2N2CCCCC2)nc2c1c(=O)n(C)c(=O)n2C,0% (inactive)
14,Cc1c(Cl)c([N+](=O)[O-])nn1CC(=O)NCC1CCCO1 (stereo not given),-2.9% (inactive)
15,CCOC(=O)N1CCN(C(=O)c2ccc3c(=O)n(CCc4ccc(OC)c(OC)c4)c(=O)[nH]c3c2)CC1,-2.6% (inactive)
16,CC(C)c1c(O)nc(SCCOc2ccc(Cl)cc2)[nH]c1=O,-0.5% (inactive)
17,Cc1cc(C)c(CN2CCN(C(=O)Cn3ccc(NC(=O)OCc4ccccc4)nc3=O)CC2)c(C)c1,-0.5% (inactive)
18,Cc1cccc(C)c1-n1nnnc1C(CCc1ccccc1)N1CCN(C/C=C/c2ccccc2)CC1 (stereo not given),-0.9% (inactive)
19,O=S(N1CCCCCC1)C12CC3CC(CC(C3)C1)C2 (stereo not given),-5.3% (inactive)
20,CCN(Cc1ccccc1)C(=O)CCS(=O)(=O)c1ccc2c(c1)oc(=O)n2C,0.5% (inactive)
21,Cc1cc(C)c(NC(=O)CN2CCCCCC2)c(C)c1,-3.3% (inactive)
22,CC(C)(C)c1ccc(C(=O)N2CCN(CCNC(=O)C(=O)Nc3ccc(F)cc3)CC2)cc1,-3.8% (inactive)
23,CCC(C)(C(=O)Nc1ccccc1C)N(C(=O)CNC(C)=O)c1ccc(C)cc1 (stereo not given),0.5% (inactive)
24,COc1cc(/C=C2\SC(=S)N(Nc3ncc(C(F)(F)F)cc3Cl)C2=O)cc(OC)c1OC,61.6% (active)
25,O=C(/C=C(O)/C=C/c1ccc(O)cc1)/C=C/c1ccc(O)cc1,31.4% (active)
